# Source: PubChem BioAssay (NCI)
# The panel holds about 83,000 compounds, 20% with a hit somewhere; the sample as a whole holds those more often.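 Treatment: one concentration, 48 hours, 96-well format. Scoring: percent growth, with anything below 10 considered active.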 Unmarked numbers belong to inactive results. Active and inactive are the calls of the source.
# Test system: CCRF-CEM leukemia
# Test: NCI-60 one-dose screen, 48 h (100 = growth as untreated, 0 = no growth, -100 = all killed)
# Conditions: 10 µM unless noted
row,Structure (SMILES),growth
1,O=S(=O)(NCCCNc1nccc(-c2[nH]c(-c3ccccc3)nc2-c2ccc(F)c(O)c2)n1)c1cccc(F)c1,37%
2,Cn1cc(-c2cc3ncnc(Nc4ccc(NC(=O)Nc5cc(C(C)(C)C)on5)cc4)c3s2)cn1,22.2%
3,Cn1ncc2c(C(=O)c3ccc(F)cc3)nc(C(C)(C)C)nc21,103%
4,N#Cc1c(-c2cccs2)cc(-c2cnccn2)nc1SCC(=O)N/N=C/c1ccc(Cl)cc1,87.6%
5,O=C(/C=C/c1cc(Cl)ccc1Cl)Nc1ncc(Cc2ccc(Cl)cc2)s1,11.1%
6,CNC(=O)c1cc(N2CCc3cc(NC(=O)Nc4ccc(N5CCN(C)CC5)c(C(F)(F)F)c4)ccc32)ccn1,5.44% (active)
7,CCc1cc(O)ccc1Nc1cc(-c2ccc(-n3cccn3)cc2)[nH]n1,60.4%
8,COc1ccc2[nH]cc(-c3nc(N)nnc3-c3cn(C)c4ccc(Br)cc34)c2c1,2.97% (active)
9,CCCCCCCCCCCC(=O)NC(C)(C)C(=O)N1CCCC1C(=O)NC(C)(C)C(=O)NC(C)(C)C(=O)N1CCCC1C(=O)NC(C)(C)C(=O)NC(C)(C)C(=O)N1CCCC1C(=O)NC(C)C(=O)NCCC(=O)NC(C)C(=O)NC(C)(C)C(=O)NC(C)(C)C(=O)NC(C)(C)C(=O)NCCC(=O)NC(C)(C)C(=O)NC(C)(C)C(=O)NC(C)(C)C(=O)NC(C)C(=O)NCCC(=O)O (stereo unspecified),-55.6% (active)
10,CCCc1[nH]c(-c2cc(N)ccc2Cl)c2c1C(=O)CCCC2,96.2%
11,CC1=C(C)C(=O)C(Nc2ccc(C)cc2)=C(Br)C1=O,17.9%
